Source: PubChem BioAssay
An excerpt weighted towards active compounds, which were near 19% of everything screened.
DT40 TDP1 no CPT = qHTS for Inhibitors of human tyrosyl-DNA phosphodiesterase 1 (TDP1): qHTS in cells in absence of CPT; Potency, µM (top dose mostly 46.2 µM), most hits filed as inhibitors; 420,000 tested, 15% active; AID 686978, 2013; DT40 Tdp1-/- hTDP1 cells, no CPT, ATP luminescence, 48 h; note: nearly all actives have a fitted effect of over 55% in size
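Chicken DT40 Tdp1-/- cells complemented with human TDP1, screened without camptothecin (DMSO vehicle only), 400 cells/well. Compounds pin-transferred, cells incubated at 37 °C for at least 48 hr. Growth read as ATP-dependent luminescence (CellTiter-Glo, 30 min at RT).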
RORgamma inh = blocks mouse ROR gamma transcriptional activity; Drosophila S2 Gal4-RORgamma UAS-luciferase reporter, 20 h; 310,000 tested, 5.4% active; P51450; Potency, µM (top dose mostly 53.6 µM), most hits filed as inhibitors; note: nearly all actives have a fitted effect of over 60% in size
Target sequence (P51450 whole entry, looked up, the tested form may be a part): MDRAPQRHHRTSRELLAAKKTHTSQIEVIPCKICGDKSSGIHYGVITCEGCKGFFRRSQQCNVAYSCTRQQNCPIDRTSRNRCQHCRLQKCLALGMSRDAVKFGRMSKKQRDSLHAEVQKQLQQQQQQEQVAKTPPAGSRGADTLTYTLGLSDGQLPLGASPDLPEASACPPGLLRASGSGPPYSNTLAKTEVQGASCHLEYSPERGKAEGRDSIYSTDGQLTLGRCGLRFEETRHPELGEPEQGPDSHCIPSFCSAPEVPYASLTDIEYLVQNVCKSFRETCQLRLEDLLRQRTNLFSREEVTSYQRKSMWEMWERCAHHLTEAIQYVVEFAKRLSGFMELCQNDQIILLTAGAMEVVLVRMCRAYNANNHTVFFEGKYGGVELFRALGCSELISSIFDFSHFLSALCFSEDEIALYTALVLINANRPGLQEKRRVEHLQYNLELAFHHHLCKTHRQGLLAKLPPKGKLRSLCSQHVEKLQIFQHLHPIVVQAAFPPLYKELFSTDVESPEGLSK
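Luciferase reporter read in Schneider cells carrying Gal4-RORγ (mouse) and UAS-Photinus luciferase; cells given compound 1 h before 700 uM copper sulfate induction, then incubated 20 h at ambient temperature.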
TDP1 cell CPT = growth inhibition of DT40 Tdp1-/-;hTDP1 cells with camptothecin (screen for TDP1 inhibitors); chicken DT40 Tdp1-/-;hTDP1 cells + 20 nM CPT, ATP luminescence, 48 h; Potency, µM (titrated, usually from 46.2 µM), hits mostly inhibitors; 420,000 tested, 12% active; AID 686979; note: nearly all actives have a fitted effect of over 55% in size
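Chicken DT40 Tdp1-/- cells complemented with human TDP1, 400 cells/well, exposed to compounds plus 20 nM camptothecin for at least 48 h at 37 C; viability read as ATP content by CellTiter-Glo luminescence.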
TDP1 block = blocks human tyrosyl-DNA phosphodiesterase 1; Q9NUW8; recombinant TDP1, AlphaScreen DNA substrate cleavage; Potency, µM (titrated, usually from 130 µM), actives largely listed as inhibitors; 350,000 tested, 0.28% active; AID 485290; note: nearly all actives have a fitted effect of over 40% in size
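Signal: AlphaScreen proximity between streptavidin donor and anti-FITC acceptor beads on intact substrate. Reaction: Tdp1 1 nM, substrate 15 nM final, 5 min RT after 15 min compound preincubation.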
VP16 counter = counter-screen for ROR gamma inhibitors: Gal4-VP16 reporter. Drosophila S2 Gal4-VP16 UAS-luciferase, luminescence, 20 h. Potency, µM (doses to about 53.6 µM), hits mostly inhibitors. 310,000 tested, 3.5% active. AID 2546;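 note: Gal4-VP16 expression switched on by copper sulfate through the metallothionein promoter; nearly all actives have a fitted effect of over 50% in size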
Large screens that a line does not name were inactive. Calls come from the whole dose curve; as a rule, active = well fitted curve in the direction sought with a large enough effect; inconclusive = small, poorly fitted or top-dose-only effect, or another doubt; inactive = no such curve, though single readings can be large; an effect the other way counts as inactive or inconclusive.

COc1cc2c3nnc(-c4ccccc4)c-3cn(Cc3ccc(F)cc3)c2cc1OC	DT40 TDP1 no CPT 15µM, TDP1 cell CPT 8.2µM
Cc1sc(NC(=O)c2ccco2)c(C(c2ccc(F)cc2)N2CCN(C)CC2)c1C (centres undefined)	DT40 TDP1 no CPT inconclusive, TDP1 cell CPT inconclusive
COC(=O)c1cc(S(=O)(=O)N2CCN(c3ccccc3OC)CC2)cn1C	DT40 TDP1 no CPT inconclusive
COc1ccc(NC(=O)CSc2nc3sc(C)cc3c(=O)n2C)c(OC)c1	DT40 TDP1 no CPT 18.4µM, RORgamma inh inconclusive, TDP1 cell CPT inconclusive, VP16 counter inconclusive (no result: TDP1 block)
COc1ccccc1CNc1cc(-c2cccnc2)ncn1	TDP1 cell CPT inconclusive (no result: TDP1 block)
Clc1nc(NC2CCCCC2)c2cn[nH]c2n1	none (no result: RORgamma inh, TDP1 block, VP16 counter)
CCOC(=O)C(NCc1ccccn1)(NC(=O)c1cccnc1)C(F)(F)F (centres undefined)	RORgamma inh 16µM
COc1ccc2nc(C)c3cc(C)oc3c2c1	none
Cc1cc(SCC(=O)O)nc2ccccc12	none
CS(=O)(=O)c1nc2ccccc2n1Cc1ccccc1	TDP1 cell CPT inconclusive
Cc1cc(F)ccc1S(=O)(=O)Nc1ccccc1C(=O)Nc1ccccc1-c1nc2ccccc2[nH]1	DT40 TDP1 no CPT 7.3µM, TDP1 cell CPT 5.8µM, VP16 counter inconclusive
CC1CCC(Nc2nc3c(-c4ccc(Cl)cc4)nnn3c3ccccc23)CC1 (centres undefined)	none (no result: RORgamma inh, VP16 counter)
Cc1c(C(O)CN2CCN(Cc3ccc4c(c3)OCO4)CC2)c2ccccc2n1C (centres undefined)	TDP1 cell CPT inconclusive, VP16 counter inconclusive
COc1ccc(-c2oc3cc(O[C@@H]4OC(CO)C(O)C(O)C4O)c(OC)c(O)c3c(=O)c2OC)cc1O (some centres undefined)	DT40 TDP1 no CPT 15µM, RORgamma inh inconclusive, TDP1 cell CPT inconclusive
Cn1c(=O)c2c(nc(N3CCCCC3)n2CC(O)COc2ccccc2)n(C)c1=O (centres undefined)	DT40 TDP1 no CPT 16µM, TDP1 cell CPT inconclusive (no result: TDP1 block)
O=C(Nc1nccs1)c1ccc(Br)cc1	RORgamma inh 8.9µM, VP16 counter inconclusive (no result: TDP1 block)
Cc1ccc(N(C(=O)Cn2nnc(-c3ccccc3F)n2)C(C(=O)NC2CCCC2)c2ccncc2)cc1 (centres undefined)	DT40 TDP1 no CPT inconclusive, TDP1 cell CPT inconclusive
O=C(Nc1ccccc1)Nc1ccc(Br)c(Cl)c1	DT40 TDP1 no CPT 16µM, RORgamma inh inconclusive, TDP1 cell CPT inconclusive
CNC(=S)NNC(=O)CSCc1c(Cl)cccc1Cl	DT40 TDP1 no CPT inconclusive, RORgamma inh 11µM, VP16 counter 20µM
CN(Cc1cccc(C(F)(F)F)c1)C(=O)C1CCC(=O)N(CC2CCCCC2)C1 (centres undefined)	DT40 TDP1 no CPT 16.4µM, TDP1 cell CPT inconclusive
CC(=O)NC1C(=O)N=C(SCC(=O)NCc2ccccc2)NC1=O (centres undefined)	TDP1 block 25µM
CN1CCN(c2ncnc3c2[nH]c2ccc(F)cc23)CC1	DT40 TDP1 no CPT inconclusive, TDP1 cell CPT inconclusive
O=C(CSc1ccc2ccccc2c1Br)Nc1cccc(S(=O)(=O)NC2=NCCCCC2)c1	DT40 TDP1 no CPT inconclusive
O=C(NCCc1csc(-c2cccnc2)n1)c1cccc2ccccc12	DT40 TDP1 no CPT 23µM, RORgamma inh inconclusive, TDP1 cell CPT 16µM
COc1ccccc1CC(=O)Nc1ccc(S(=O)(=O)N2CCCCC2)cc1	DT40 TDP1 no CPT inconclusive
CCOC(=O)c1c(NC(=S)Nc2cccnc2)sc(C)c1C	RORgamma inh 13µM, VP16 counter inconclusive
COc1cc(C(=O)Nc2nnc(C3=COCCO3)o2)cc(OC)c1OC	RORgamma inh 2.5µM, VP16 counter 2.8µM
COc1ccc(NS(=O)(=O)c2ccc(C(=O)OC(C)C(=O)N3CCOCC3)cc2)cc1 (centres undefined)	none
O=C(CSc1ncc(-c2ccc(F)cc2)[nH]1)Nc1cccc(O)c1	DT40 TDP1 no CPT inconclusive, TDP1 cell CPT inconclusive
CCOC(=O)/C(Sc1nc(-c2ccccc2)cc(-c2ccccc2)c1C#N)=C(\C)O	DT40 TDP1 no CPT 29.1µM, RORgamma inh inconclusive (no result: TDP1 block)
